Measured values as given in the supplement of paper PMC8728848.
This excerpt belongs to a sample that is enriched for the strongest signals.

Experiments:
Assay in all cases: glycan array binding signal (z-score within array); higher = stronger binding
Settings in all cases: glycan notation: IUPAC condensed, linker removed
Fuc(a1-2)Gal(b1-3)GlcNAc = target: Fuc(a1-2)Gal(b1-3)GlcNAc
Procedure, shortened: (§1)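 Glycan array binding is given as a within-array Z-score, which can be read as non-binding when negative. The arrays, 3228 of them, came from the Consortium for Functional Glycomics database and were retained only where the protein sequence was available. Z-scores were averaged across arrays of the same protein sequence at different concentrations or buffers and across linkers.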

[1] = target: Fuc(a1-2)Gal(b1-4)GlcNAc(b1-2)Man(a1-3)[Fuc(a1-2)Gal(b1-4)GlcNAc(b1-2)Man(a1-6)]Man(b1-4)GlcNAc(b1-4)[Fuc(a1-6)]GlcNAc
Procedure, shortened: as §1

[2] = target: Fuc(a1-2)Gal(b1-4)GlcNAc(b1-3)Gal(b1-4)GlcNAc(b1-2)Man(a1-3)[Fuc(a1-2)Gal(b1-4)GlcNAc(b1-3)Gal(b1-4)GlcNAc(b1-2)Man(a1-6)]Man(b1-4)GlcNAc(b1-4)GlcNAc
Procedure, shortened: as §1

[3] = target: Fuc(a1-2)Gal(b1-4)GlcNAc(b1-3)[Fuc(a1-3)[Gal(b1-4)]GlcNAc(b1-6)]Gal(b1-4)Glc
Procedure, shortened: as §1

[4] = target: Fuc(a1-2)Gal3S(b1-4)GlcNAc
Procedure, shortened: as §1

[5] = target: Fuc(a1-2)[Gal(a1-3)]Gal(b1-3)GalNAc(b1-3)Gal(a1-4)Gal(b1-4)Glc
Procedure, shortened: as §1

[6] = target: Fuc(a1-2)[Gal(a1-3)]Gal(b1-4)GlcNAc(b1-2)Man(a1-3)[Fuc(a1-2)[Gal(a1-3)]Gal(b1-4)GlcNAc(b1-2)Man(a1-6)]Man(b1-4)GlcNAc(b1-4)GlcNAc
Procedure, shortened: as §1

[7] = target: Fuc(a1-2)[Gal(a1-3)]Gal(b1-4)GlcNAc(b1-3)GalNAc
Procedure, shortened: as §1

[8] = target: Fuc(a1-2)[Gal(a1-3)]Gal(b1-4)[Fuc(a1-3)]GlcNAc(b1-3)GalNAc
Procedure, shortened: as §1

[9] = target: Fuc(a1-2)[GalNAc(a1-3)]Gal(b1-4)GlcNAc(b1-3)[Fuc(a1-2)[GalNAc(a1-3)]Gal(b1-4)GlcNAc(b1-6)]GalNAc
Procedure, shortened: as §1

[10] = target: Fuc(a1-2)[GalNAc(a1-3)]Gal(b1-4)GlcNAc(b1-6)GalNAc
Procedure, shortened: as §1

[11] = target: Fuc(a1-2)[GalNAc(a1-4)]Gal(b1-4)GlcNAc
Procedure, shortened: as §1

[12] = target: Gal(a1-3)Gal(b1-4)GlcNAc(b1-2)Man(a1-3)[Gal(a1-3)Gal(b1-4)GlcNAc(b1-2)Man(a1-6)]Man(b1-4)GlcNAc(b1-4)GlcNAc
Procedure, shortened: as §1

[13] = target: Gal(a1-3)Gal(b1-4)[Fuc(a1-3)]GlcNAc(b1-2)Man(a1-3)[Gal(a1-3)Gal(b1-4)[Fuc(a1-3)]GlcNAc(b1-2)Man(a1-6)]Man(b1-4)GlcNAc(b1-4)GlcNAc
Procedure, shortened: as §1

[14] = target: Gal(a1-3)[Gal(a1-4)]Gal(b1-4)GlcNAc
Procedure, shortened: as §1

Gal(b1-3)GlcNAc = target: Gal(b1-3)GlcNAc
Procedure, shortened: as §1

Gal(b1-3)GlcNAc(b1-2)Man = target: Gal(b1-3)GlcNAc(b1-2)Man
Procedure, shortened: as §1

[15] = target: Gal(b1-3)GlcNAc(b1-3)Gal(b1-4)GlcNAc(b1-2)Man(a1-3)[Gal(b1-3)GlcNAc(b1-3)Gal(b1-4)GlcNAc(b1-2)Man(a1-6)]Man(b1-4)GlcNAc(b1-4)GlcNAc
Procedure, shortened: as §1

[16] = target: Gal(b1-4)GlcNAc(b1-2)[Gal(b1-4)GlcNAc(b1-6)]Man(a1-6)[Gal(b1-4)GlcNAc(b1-2)Man(a1-3)]Man(b1-4)GlcNAc(b1-4)GlcNAc
Procedure, shortened: as §1

[17] = target: Gal(b1-4)GlcNAc(b1-3)Gal(b1-4)GlcNAc(b1-3)Gal(b1-4)GlcNAc(b1-3)Gal(b1-4)GlcNAc(b1-3)Gal(b1-4)GlcNAc(b1-2)Man(a1-3)[Gal(b1-4)GlcNAc(b1-3)Gal(b1-4)GlcNAc(b1-3)Gal(b1-4)GlcNAc(b1-3)Gal(b1-4)GlcNAc(b1-3)Gal(b1-4)GlcNAc(b1-2)Man(a1-6)]Man(b1-4)GlcNAc(b1-4)GlcNAc
Procedure, shortened: as §1

[18] = target: Gal(b1-4)GlcNAc(b1-6)[Gal(b1-3)]GalNAc
Procedure, shortened: as §1

[19] = target: Gal(b1-4)GlcNAc(b1-6)[Gal(b1-4)GlcNAc(b1-3)]GalNAc
Procedure, shortened: as §1

Gal(b1-4)GlcNAc6P = target: Gal(b1-4)GlcNAc6P
Procedure, shortened: as §1

Gal3S(b1-3)GalNAc = target: Gal3S(b1-3)GalNAc
Procedure, shortened: as §1

[20] = target: Gal3S(b1-4)[Fuc(a1-3)]GlcNAc6S
Procedure, shortened: as §1

Gal6S(b1-3)GlcNAc6S = target: Gal6S(b1-3)GlcNAc6S
Procedure, shortened: as §1

B1: PX9937A-bvu-521-23-521 (Bacteroides vulgatus) (protein)
chain: LDLAPEDYYGAGNFWKEASQPKAFMLGLHAQLRSYYDMFYTLGELRGGTQRVGTSSLNTSLNYADIRSQNISEDIPGISNWNGLYSPIMQVNHFIQEVENGCTFLDDATRSRYLGQAYGMRALYYFMLYRTFGGVPLITKVDILDGKPSADKFYVERATPEATMEFIKADINKSENYFGNNTSFDAYDWSRYATLMLKAEIYMWAAKVSITGFTATGATDLQTAKTALSGIIGHFELMDNFASIFSCDNKKNTEIIFAMPFIEGEASNDGGRFLYQDAVFLGQAYGRNGKVIEKDTLNLKGTGGVFRDEYTEDFWKTFKEGDSRRDATFMEYYMKNDNGTLSEFGCVMKKRIGTINSNDNRIYISDIPVYRYADALLMMAEIENGLNNPCASYINEVRKRAYGDTFEENKYTEGSYAENELAILQERDKEFVSEGKRWFDVLRMHDASGRSLVFSANANYPGTNPILGTEEAYKMLWPVNIGTLNVNPLLTQTPGYGKK
glycan array binding signal (z-score) (Fuc(a1-2)Gal(b1-3)GlcNAc): -0.251
glycan array binding signal (z-score) [1]: 0.307
glycan array binding signal (z-score) [2]: 0.158
glycan array binding signal (z-score) [3]: -0.083
glycan array binding signal (z-score) [4]: -0.223
glycan array binding signal (z-score) [5]: -0.525
glycan array binding signal (z-score) [6]: 0.549
glycan array binding signal (z-score) [7]: -0.367
glycan array binding signal (z-score) [8]: -0.237
glycan array binding signal (z-score) [9]: -0.334
glycan array binding signal (z-score) [10]: 0.027
glycan array binding signal (z-score) [11]: -0.319
glycan array binding signal (z-score) [12]: 0.763
glycan array binding signal (z-score) [13]: 6.91
glycan array binding signal (z-score) [14]: 2.4
glycan array binding signal (z-score) (Gal(b1-3)GlcNAc): -0.312
glycan array binding signal (z-score) (Gal(b1-3)GlcNAc(b1-2)Man): -0.189
glycan array binding signal (z-score) [15]: -0.279
glycan array binding signal (z-score) [16]: 4.26
glycan array binding signal (z-score) [17]: 2.53
glycan array binding signal (z-score) [18]: 6.72
glycan array binding signal (z-score) [19]: 0.459
glycan array binding signal (z-score) (Gal(b1-4)GlcNAc6P): 0.719
glycan array binding signal (z-score) (Gal3S(b1-3)GalNAc): -0.408
glycan array binding signal (z-score) [20]: -0.018
glycan array binding signal (z-score) (Gal6S(b1-3)GlcNAc6S): -0.386
